This is an account of results in PubChem BioAssay AID2284166 (EPA ToxCast).

Inconclusive results are not listed. Active and inactive are the calls of the source. The calls were made as follows: active = hit-call score of the fitted dose curve at least 0.9, where 1 is the maximum; inactive = score below 0.9.

Neuropeptide Y receptor type 2 (Homo sapiens), sequence (P49146 whole entry, looked up): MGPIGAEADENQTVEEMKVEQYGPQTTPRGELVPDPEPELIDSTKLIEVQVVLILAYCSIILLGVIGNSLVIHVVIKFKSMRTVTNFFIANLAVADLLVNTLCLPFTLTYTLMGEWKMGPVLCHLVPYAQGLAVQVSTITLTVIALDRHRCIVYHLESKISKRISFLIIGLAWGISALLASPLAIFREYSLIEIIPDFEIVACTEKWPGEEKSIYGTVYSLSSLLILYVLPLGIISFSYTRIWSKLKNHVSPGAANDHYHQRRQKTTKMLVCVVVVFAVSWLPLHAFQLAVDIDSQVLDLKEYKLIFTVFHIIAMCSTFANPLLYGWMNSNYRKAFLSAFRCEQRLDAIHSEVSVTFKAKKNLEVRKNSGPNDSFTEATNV

The test addresses Neuropeptide Y receptor type 2 (Homo sapiens) (UniProt P49146). Briefly: ERF_FR_GPCR_hNPY2R: Eurofins (ERF) G Protein-Coupled Receptor (GPCR) Radioligand Binding LeadHunter Assay for human Neuropeptide Y Receptor Y2 Agoniam. As for the experimental part: ERF_FR_GPCR_hNPY2R is a biochemical, single-readout assay that uses extracted gene-proteins in a cell-free assay. Measurements were taken 1 hour after chemical dosing in a 96-well plate. See Y2 Human Neuropeptide Y GPCR Binding (Agonist Radioligand) Assay, Cerep.ERF_FR_GPCR_hNPY2R is an assay component calculated from the ERF_FR_GPCR_hNPY2R assay. It is designed to measure radioligand binding using a type of binding reporter as detected by scintillation counting with radiometry technology.Data from the assay component ERF_FR_GPCR_hNPY2R was analyzed at the assay endpoint, ERF_FR_GPCR_hNPY2R, in the positive analysis fitting direction relative to DMSO as the negative control and baseline of activity. Using a type of binding reporter, gain-of-signal activity can be used to understand changes in binding as they relate to gene NPY2R. To generalize the intended target to other relatable targets, this assay endpoint is annotated to the gpcr intended target family, where the subfamily is neuropeptide Y.
Human cells are incubated for 60 minutes at 37 C with [125I]peptide YY ligand (0.015 nM) and NYP as control inhibitor. Test Sample Requirements: Minimum for 1) Screen: 60 ul of 10 mM stock -OR- 1 mg (pre-weighed) for 10 uM final testing. 2) Dose Response: 90 ul of 10 mM stock -OR- 1 mg (pre-weighed) for a top concentration at 10 uM.
Turning to `O=C(/C=C/c1ccc(O)cc1)CC(=O)/C=C/c1ccc(O)cc1`, the compound was classed as inactive.
